# Assay outcomes: PubChem BioAssay, Broad Institute
# N-glyco inh = N-linked glycosylation inhibition; AID 588692; 0.23% of 360,000 active; reporter increase, % at 12.5 µM; D54 ERlucT glycosylation luciferase reporter, 24 h; percent of 100 nM tunicamycin response;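 active means mean luciferase reporter signal, scaled so untreated is 0 and the glycosylation-blocking control 100, at or above a set limit in every replicate; inconclusive means mean reaches the limit but not every replicate does; inactive means mean below the limit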;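 further: luciferase carries N-glycosylation sites so blocking glycosylation raises the light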
# TRPM1 prom inh = reduces MITF-dependent TRPM1 promoter luciferase signal | SK-MEL-5 TRPM1 promoter luciferase, 24 h | 0.83% of 330,000 active | inhibition, % at 12.5 µM;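 active means mean inhibition across replicates of 60% or more, whatever share of single replicates reaches that level; inconclusive means some that reach 60%, reason not given; inactive means mean inhibition across replicates below 60%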
# Wnt bcat act = Wnt/beta-catenin pathway activation | 1.2% of 300,000 active | Wnt/beta-catenin reporter cell assay, activator, plate reader | activation, % at 9.35 µM; in the data active means activation above about 30%, passing the limit was not always enough; inconclusive means no clear call, values can overlap the other calls
# MITF TRPM1 HTS = increases MITF-driven TRPM1 promoter luciferase signal | activation, % at 12.5 µM | AID 588334 | SK-MEL-5 TRPM1-promoter luciferase, 24 h; % of positive control, neutral wells = 0 | 0.75% of 300,000 active;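 active means mean activation of at least 80% with every replicate also reaching 80%; inconclusive means mean reaches 80% but some replicate falls short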
# NSD2 inh = inhibitors of human histone methyltransferase NSD2 | inhibition, % at 12.5 µM | 0.54% of 310,000 active | AID 743445 | NSD2 peptide methylation, AlphaScreen, 120 min; in the data active means inhibition above about 50%
# PfHsp90 set2 = growth inhibition of yeast expressing Plasmodium Hsp90 | S. cerevisiae expressing PfHsp90, BacTiter-Glo ATP, 48 h; yeast lacking PDR1 and PDR3 efflux regulators | inhibition, % at 9.4 µM | 0.32% of 310,000 active;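 active means every replicate shows inhibition above about 80%, whatever the replicate mean, limit read from the data; inconclusive means mean inhibition reaches the set limit but some replicate falls short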
# Numbers stand for hits; 0 = inactive; ? = inconclusive; - = not tested or not shown. In the library only some 2.9% were active in any assay of this set; here they are far more common.
SMILES,N-glyco inh,TRPM1 prom inh,Wnt bcat act,MITF TRPM1 HTS,NSD2 inh,PfHsp90 set2
c1ccc2c(c1)C1=NCCN1c1ccccc1-2,78,-,0,-,0,-
COc1cc(OC)c2c(-c3cccc(-c4ccc(O)cc4)c3)cc(=O)oc2c1,0,0,0,0,-,0
CCOC(=O)c1ccc(CC(=O)c2oc3cc(O)ccc3c2C)o1,0,0,0,0,0,0
COc1ccc(/C=C/c2noc(-c3ccccc3O)n2)cc1,0,0,-,97.6,0,0
CC(C)CC(=O)Nc1ccc2c(c1)oc1ccccc12,0,0,-,91,-,0
Cc1ccc(NC(=O)c2cc3ccccc3oc2=O)cc1S(=O)(=O)N(C)C,0,76,-,0,0,0
C/C(=C\C(=S)Nc1ccccc1)Nc1cccc2ccccc12,0,0,0,0,0,0
CCCS(=O)(=O)NC(=O)C1(C)CCCN(C(=O)c2cc3ccccc3s2)C1 (stereo not given),0,-,0,-,0,-
COc1ccc(COC(=O)N/N=C(\C)CC(=O)NCc2ccc(Cl)cc2)cc1,0,0,0,0,0,0
O=C(Nc1nnc(Cc2ccccc2)s1)c1ccco1,0,0,0,0,0,0
C=CCN=C1NC(c2ccc(Cl)cc2)C(C(=O)OC)=C(C)N1Cc1ccccc1C(F)(F)F (stereo not given),-,-,0,-,-,-
Cc1cc(-c2nc3cc(F)ccc3s2)ccc1N,0,0,60,0,0,0
Cc1ccc(-c2nnc(SCC(=O)Nc3ccc4c(c3)OCCO4)n2-c2ccc(C)cc2)cc1,-,-,-,-,0,-
CCOc1cnc(-c2ccc(OC)cc2)o1,0,0,-,92,0,0
Nc1[nH]c(C(=O)c2ccccc2)c(-c2ccc3c(c2)OCO3)c1C(=O)NCCc1c[nH]c2ccccc12,-,-,0,-,-,-
Cc1cc(C(=O)COC(=O)c2ccc(Cl)c(S(N)(=O)=O)c2)c(C)n1C1CC1,0,0,44.6,97.2,0,0
C=C(C)CNC(=O)CCc1nnc(Cc2cccc(C(F)(F)F)c2)o1,0,0,56,0,0,0
COc1ccc(Cc2nc3ccc(C(=O)NCC(C)(C)OC)cc3o2)cc1,0,0,0,104.3,-,0
CCCc1cc(C(=O)Nc2ccc(C(C)=O)cc2)no1,0,0,0,0,-,0
Cc1cc(NC(=O)CSc2nc3cc(Cl)ccc3o2)no1,0,0,0,0,0,0
O=C(N/N=C/c1ccc2nccnc2c1)c1ccncc1,0,0,0,-,0,0
O=C(c1cc2ccccc2[nH]1)N1CCOCC1,0,0,36,0,0,0
COc1cccc(N(C(=O)c2ccco2)c2nc(-c3sc(NC(=O)c4ccco4)nc3C)cs2)c1,0,73,0,0,-,-
CN1CCN(C(=O)c2cc3ccccc3[nH]2)CC1,0,0,0,0,0,0
CN(CCC#N)C(=O)c1cc2c(s1)-c1ccccc1SC2,0,0,0,86.3,0,0
SMILES,N-glyco inh,TRPM1 prom inh,Wnt bcat act,MITF TRPM1 HTS,NSD2 inh,PfHsp90 set2
O=C(NN=Cc1ccc2c(c1)OCO2)c1ccccc1,0,0,63,0,0,0
Cc1cc2nc(/C=C/c3nc4cc(C)c(C)cc4[nH]3)[nH]c2cc1C,0,0,0,0,0,0
COc1cc(CNC(=O)OC2CC3CC2[C@H]2CCCCN2C3=O)cc(OC)c1 (stereo not given in full),-,-,0,-,-,-
COCC(=O)N1CCC(Oc2ccc(C(=O)N[C@H](C(=O)OC)C(C)C)cc2)CC1,0,0,0,0,0,0
CC(C)(C)c1ccc(-c2noc(-c3ccno3)n2)cc1,0,0,0,117.9,0,0
NC(=O)c1ncn([C@@H]2O[C@H](C(=O)N3CCCN(Cc4ccccc4F)CC3)[C@@H](O)[C@H]2O)n1,-,-,0,-,-,-
COc1cc(-c2noc(C)n2)cc(OC)c1OC,0,0,0,-,0,0
COC(=O)N/N=C(\CCC(=O)O)c1cccs1,0,0,0,0,0,0
COc1ccc(OCC(=O)NCCCn2ccnc2)cc1,0,0,0,-,0,0
O=C(O)c1ccc(N/N=C/c2ccncc2)cc1,0,0,0,0,0,0
c1ccc(CCn2nnc3ccccc32)cc1,0,0,54,98,0,0
Cn1c(=O)c2c(ncn2CCOC(=O)C(C)(C)Oc2ccc(Cl)cc2)n(C)c1=O,0,-,0,-,0,-
CCCc1cc(C(=O)Nc2ccc(F)c(Cl)c2)no1,0,0,0,108,0,0
O=C(c1ccc(-c2cccc(Cl)c2Cl)o1)N1CCOCC1,0,0,34,86,0,0
O=C(COc1ccccc1C(=O)c1cnn(-c2ccccc2)c1)Nc1ccccc1,0,0,?,0,0,0
Cc1nc2nc(C)n(CCN3CCOCC3)c(=O)c2c(-c2cccc([N+](=O)[O-])c2)c1C(=O)CCCCCCCCCCN1CCC(c2ccccc2)(c2ccccc2)CC1,0,99.3,0,-,0,0
O=C(O)/C=C/C(=O)c1ccc2c(c1)CCc1ccccc1-2,0,-,0,0,-,96
Fc1cccc(-c2nnn3c2nc(Cl)c2ccccc23)c1,0,0,40,0,-,0
CN(C)CCNc1ccc2nnn3c4ccc(O)cc4c(=O)c1c23,?,0,0,0,-,0
COc1cc(/C=N/Nc2ccc(C(=O)O)cc2)cc(OC)c1OC,0,0,0,?,0,0
NS(=O)(=O)c1ccc(N2N=C(c3ccccc3)CC2c2ccccc2Br)cc1 (stereo not given),0,0,0,0,-,0
COc1ccc2c(c1OC)c(=O)n1c3ccc(OC(C)C(=O)NCCN4CCOCC4)cc3c3ccnc2c31 (stereo not given),0,0,0,0,-,0
O=C(CSc1nnnn1C1CCCCC1)Nc1cccc(NC(=O)c2ccco2)c1,0,0,60,0,0,0
CCOC(=O)CSC1=NC(=O)/C(=C\c2ccc(Cl)cc2)S1,0,66,-,0,0,0
COC(=O)c1ccc(N2CCN(C)CC2)c(NC(=O)c2sc3ccccc3c2Cl)c1,0,0,0,-,0,0
Cn1cccc1/C=C1\SC(=O)N(c2ccccc2)C1=O,0,0,40.7,94.5,0,0
CCc1ccc(OCC(=O)NC2CCCCC2)c(Br)c1,0,0,0,101,0,0
O=C(Nc1nc(-c2ccccc2)cs1)c1ccco1,0,0,43,-,0,0
Cc1ccc(C2CCN(C(=O)Nc3ccccc3)C2)cc1 (stereo not given),0,0,-,?,0,0
CCOC(=O)/C(=C\c1ccccc1)C(=O)c1cc(C(C)=O)c(Nc2ccccc2)s1,35,0,-,0,0,0
